From PubChem BioAssay AID1461 (National Center for Advancing Translational Sciences (NCATS), 2008)
Out of some 220,000 compounds screened, about 2,300 (1%) were called active. Not shown: some 6% with an inconclusive outcome. The entries come from a sample that favours actives as a whole. A number with no mark means an inactive call. Calls follow the shape of the dose curve; as a rule, active = well fitted inhibition curve with a large enough effect; inconclusive = small, poorly fitted or top-dose-only effect, or effect the other way; inactive = no such curve, though single readings can be large or run the other way.

target: Neuropeptide S receptor (Homo sapiens) (UniProt Q6W5P4); test: qHTS Assay for Antagonists of the Neuropeptide S Receptor: cAMP Signal Transduction; conditions: CHO-NPSR cells, cAMP TR-FRET, antagonist mode; series mostly up to 38.3 µM; activity change, negative = inhibition: at the top concentration; also: nearly all actives have a fitted effect of over 50% in size
Text: NIH Chemical Genomics Center [NCGC] NIH Molecular Libraries Probe Production centers Network [MLPCN] MLPCN Grant: X01-DA026210-01 Assay Submitter (PI): Heilig, Markus Alexander NCGC Assay Overview: Neuropeptide S receptor (NPSR), previously known as GPR154, is a recently de-orphanized G protein coupled receptor. Its endogenous ligand is the 20 amino acids peptide Neuropeptide S (NPS). […] NPS and its receptor are found in various tissues. Specifically they are highly expressed in brain areas that have been implicated in modulation of arousal, stress and anxiety. Central administration of NPS in mice produces an unusual profile of activity by inducing wakefulness and arousal, while at the same time suppressing anxiety. Therefore, NPSR may represent a novel drug target for the treatment of sleep and anxiety disorders. To identify NPSR antagonists, we developed a cell-based cAMP assay. NPS can stimulate the production of cAMP in Chinese hamster ovary cells stably expressing NPS receptor. This change in intracellular cAMP level can be detected by a homogeneous LANCE cAMP assay based on the TR-FRET (time resolved fluorescence resonance energy transfer) between a europium-labeled cAMP tracer complex and a cAMP-specific antibody labeled with Alexa Fluor 647. The europium-labeled cAMP tracer complex is formed by the tight interaction between Biotin-cAMP (b-cAMP) and streptavidin labeled with Europium-W8044 chelate (Eu-SA). Light pulse at 320 nm excites the europium of the cAMP tracer and the energy emitted is transferred to the Alexa molecule bound to the cAMP antibody, generating a TR-FRET signal at 665 nm. Residual energy from the europium will produce a light at 620 nm. The native unlabeled cAMP from cell lysates competes with the europium-cAMP tracer for antibody binding and reversely reduces the emission signal of Alexa by interrupting FRET between the two labeled molecules. Both emission signals from the FRET donor (620 nm) and the acceptor (665 nm) can be detected by a plate reader in the TRF mode. Expression of result in fluorescence ratio (665 nm/620 nm) helps to normalize differences due to cell density and reagent dispensing. This assay was successfully optimized to a 1536-well plate format.
NCGC Assay Protocol Summary: A Chinese hamster ovary (CHO) cell line stably expressing the NPS receptor (CHO-NPSR) was obtained from Dr. Heilig lab at NIAAA and maintained in F-12 Kaighn's media (Invitrogen, Carlsbad, CA, 21127) supplemented with 10 % FBS, 100 units/ml penicillin, 100 ug/ml streptomycin and 250 ug/ml geneticin at 37C, 5% CO2 in a humidified atmosphere. Before the assay, aliquots of cells were frozen and stored at -135C. The assay was performed in 1536-well format. Data are reported for both the ratio of the two emission wavelengths, and also for the component 'donor' channel, Em2=620. Data were normalized to the controls for basal activity (DMSO only) and 100% inhibition (No NPS control). IC50 values were determined from concentration-response data modeled with the standard Hill equation. NPS 1536-well assay protocol: (1) Fresh or frozen CHO-NPSR cells were suspended in F-12 Kaighn's media supplemented with 10 % FBS, 100 units/ml penicillin and 100 ug/ml streptomycin. Cells were plated at 4 ul/well (1200 cells) to white, tissue culture treated 1536-well plates, and then cultured at 37C, 5 % CO2 for 16 to 30 hours. (2) Add 23 nl/well of compound in DMSO solution. The final titration for each compound was between 0.6 nM and 46 uM. (3) Add 1 ul of stimulation reagent (1X HBSS buffer, 5 mM HEPES, 0.1% BSA, 500 uM RO-201724 (Sigma-Aldrich, B8279), 1.5% Alexa 647-labeled anti-cAMP antibody (from Perkin Elmer), 100 nM NPS) (4) Incubation at 37C, 5 % CO2 for 60 min. (5) Add 1 ul/well detection reagent. Detection reagent was prepared by adding biotin labeled cAMP (4%), streptavidin labeled with Europium-W8044 chelate (1.33%) and TritonX-100 (1%) to detection buffer. […]
% is scaled to controls: 0 for no effect and ±100 for the full control effect; potency is read from the fitted curve at half-maximal effect.

Chain of Neuropeptide S receptor (Homo sapiens) (Q6W5P4 whole entry, looked up): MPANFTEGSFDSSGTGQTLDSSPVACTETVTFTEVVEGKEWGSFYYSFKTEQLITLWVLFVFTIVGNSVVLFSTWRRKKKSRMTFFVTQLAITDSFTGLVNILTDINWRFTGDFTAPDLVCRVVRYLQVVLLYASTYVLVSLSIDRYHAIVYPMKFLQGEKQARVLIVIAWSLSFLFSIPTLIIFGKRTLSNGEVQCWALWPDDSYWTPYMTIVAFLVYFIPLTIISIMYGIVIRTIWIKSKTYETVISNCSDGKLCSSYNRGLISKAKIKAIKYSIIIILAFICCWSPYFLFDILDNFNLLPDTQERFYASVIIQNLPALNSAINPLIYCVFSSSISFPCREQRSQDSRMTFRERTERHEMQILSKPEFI

| Structure (SMILES) | activity change, negative = inhibition | Potency |
| --- | --- | --- |
| Cc1ccc(/C=N/NC(=O)CSc2ccccn2)o1 | -14.8% |  |
| CCN(CC)CCC(c1cc(OC)c(OC)c(OC)c1)c1c(OC)cc(OC)c2c(-c3ccccc3)cc(=O)oc12 (configuration not stated) | -24.9% |  |
| COC(=O)c1ccc(COc2ccc(/C=N/NC(=O)C(=O)Nc3ccc(OC)cc3)cc2OC)o1 | 7.97% |  |
| CC(C)=CCc1c(O)c(CC=C(C)C)c2occ(-c3ccc(O)cc3)c(=O)c2c1O | -56.7% |  |
| COc1cc(NC(=O)COc2ccccc2Cl)ccc1NC(=O)C(C)C | 2.21% |  |
| CN(c1ccccc1)S(=O)(=O)c1ccc(Cl)c(C(=O)OCC(=O)NCc2ccco2)c1 | -0.308% |  |
| O=C(CSc1nc2ccccc2s1)Nc1ccc(C(=O)O)cc1 | -10.3% |  |
| N#CCCCn1c(O)c(N=NC(=O)C(O)c2ccccc2)c2ccccc21 (configuration not stated) | -19.2% |  |
| COc1cccc(Nc2nc(N)c([N+](=O)[O-])c(NCc3ccco3)n2)c1 | -26.4% |  |
| CC(=O)c1cc(NC(=O)c2ccccc2)c(=O)oc1/C=C/N(C)C |  | 10 µM (active) |
| Cc1ccc2cc(/C=N/Nc3ccc(C(=O)O)cc3)c(Cl)nc2c1 | -22.4% |  |
| Nc1nc(SC23CC4CC(CC(C4)C2)C3)ns1 | 7.63% |  |
| Cc1cc(-c2n[nH]c(=S)n2/N=C/C(Br)=C/c2ccccc2)n[nH]1 |  | 3.98 µM (active) |
| COc1ccc(CN2CCOC2=O)cc1OC | -18.3% |  |
| Cc1ccc(NNC(=O)c2cccs2)cc1Cl | 24% |  |
| CCOC(=O)/C(=C\c1ccc([N+](=O)[O-])cc1)C(=O)c1cc(C(C)=O)c(Nc2ccccc2)s1 |  | 7.94 µM (active) |
| Cc1csc(Nc2ccc(Cl)cc2)[n+]1-c1ccc(Cl)cc1 |  | 10 µM (active) |
| COc1ccc(CCNC(=O)C(=O)NCC2CCNCC2)cc1OC | -20.8% |  |
| O=C(O)CCC(=O)Nc1nc2ccc([N+](=O)[O-])cc2s1 | 36.1% |  |
| COc1ccc(Nc2cc(Cl)ccc2C(=O)O)cn1 | -22.8% |  |
| Nc1nc(NC(=O)/C=C/c2ccc(F)cc2)nn1-c1ccccc1 | 2.5% |  |
| COC(=O)c1cc(NC(=O)c2ccco2)ccc1N1CCOCC1 | -5.71% |  |
| Cc1ccc(C2C3=C(Nc4[nH]n(-c5ccccc5)c(=O)c42)c2ccccc2C3=O)cc1 (configuration not stated) | -43.2% |  |
| O=C(/C(=C/c1cccc(Cl)c1)c1nc2ccccc2[nH]1)c1ccccc1 |  | 10 µM (active) |
| N#CC1=C(SCc2ccc(C#N)cc2)N=C(N)C(c2nc(-c3ccccc3)cs2)C12CCCCC2 (configuration not stated) |  | 3.98 µM (active) |
| Cc1ccc(C)c(S(=O)(=O)N2CC(=O)Nc3ccccc32)c1 | -7.92% [at 46.1 µM] |  |

| Structure (SMILES) | activity change, negative = inhibition | Potency |
| --- | --- | --- |
| CC(=O)c1c(C)[nH]c(=S)c(C#N)c1-c1ccc(F)cc1 | -16.5% |  |
| CCOC(=O)NNc1cc(C(F)(F)F)ccn1 | -10.8% |  |
| Cn1cnc(S(=O)(=O)Nc2ccc3c(c2)OCCO3)c1 | 9.08% |  |
| COC(C[C@H](O)CC(=O)COCc1ccccc1)OC | 19.4% |  |
| Cc1cccc(-[n+]2c(-c3cccc(Br)c3)[nH]c3nc4ccccc4nc32)c1 |  | 10 µM (active) |
| CN1CCN(c2ccc(NC(=O)COc3ccc(Cl)cc3Cl)cc2)CC1 | 3.6% [at 7.67 µM] |  |
| N#CC1=C(SCc2ccccc2)NC(=O)C(C#N)C12CCCC2 (configuration not stated) | 3.01% [at 46.1 µM] |  |
| CC1(C)CCCC2=C1CC1C(=O)N(c3ccccc3)C(=O)C1C2 (configuration not stated) | -11.9% [at 46.1 µM] |  |
| Cn1c(S(=O)(=O)O)nc2ccccc21 | 22.2% |  |
| COCCN(CCOC)C(=S)Nc1ccccc1Cl | 8.02% |  |
| C/C(CC(=O)NC(C)c1ccccc1)=N\NC(N)=S (configuration not stated) | 21.5% |  |
| COc1cccc(OC)c1CN(C)C(=O)c1cnccc1C(F)(F)F | -16.3% |  |
| Cc1nn(-c2ccccn2)c2c1C(c1ccncc1)C1=C(CC(C)(C)CC1=O)N2 (configuration not stated) | -14.2% [at 46.1 µM] |  |
| O=C1CCC(=O)N(O)CCCCCNC(=O)CCC(=O)N(O)CCCCCNC(=O)CCC(=O)N(O)CCCCCN1 | 15.4% |  |
| O=C1CN(c2nc(-c3ccccc3)c3cc(Br)ccc3n2)c2ccccc2N1 |  | 6.31 µM (active) |
| C=CCn1c(=S)[nH]c2nc3c(cc2c1=O)COC(C)(C)C3 | 1.99% [at 46.1 µM] |  |
| S=c1[nH]c2ccccc2c2ccccc12 | -17.7% |  |
| COc1ccc(C(CC(=O)N2CCN(c3ccccc3)CC2)c2c(O)cc(OC)cc2OC)cc1 (configuration not stated) | -25.2% |  |
| CC(=O)NCc1ccc(S(=O)(=O)NC2CCN(Cc3ccccc3)CC2)cc1 | 23.9% |  |
| Cc1cc(C)c(C)c(S(=O)(=O)N[C@@H](C)C(=O)OC(C)C(=O)NC(N)=O)c1C (some centres not stated) | 16.8% |  |
| C/C(Cc1ccccc1)=N\NC(=O)CNC(=O)c1ccc2c(c1)OCCO2 | 4.68% |  |
| O=C(NNC(=O)c1csc(-c2cccnc2)n1)Nc1ccc(Cl)cc1 | -1.58% |  |
| O=C(/C=C/c1ccccc1[N+](=O)[O-])OC1CCCCC1=O (configuration not stated) | 1.58% |  |
| O=C(COc1ccccc1)N1CCN=C1SCc1cccc(F)c1 | -1.12% |  |
| O=C(NCc1ccccn1)c1cc(Br)ccc1Cl | 7.75% |  |
| C/C(=N/NC(=O)CC(=O)N/N=C(\C)c1ccc([N+](=O)[O-])cc1)c1ccc([N+](=O)[O-])cc1 | -5.47% |  |
